From PubChem BioAssay AID2685 (National Center for Advancing Translational Sciences (NCATS), 2010) come the findings set out here.

About 2,100 (0.66%) of roughly 320,000 compounds were called active. Inconclusive results (about 53%) are left out. The call rests on the fitted dose curve; in most records, active means well fitted inhibition curve with a large enough effect in the signal ratio, with a control signal flat (not every such curve was filed as active); inconclusive means small, poorly fitted or top-dose-only effect, or effect the other way, or a change in a side signal; inactive means flat fitted curve, though single readings scatter; the % refers to the signal ratio. This excerpt belongs to a sample that is enriched for actives.
Potency means the concentration at half of the fitted maximal effect.

The test is described as follows: qHTS Assay for Lipid Storage Modulators in Drosophila S3 Cells.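 On cell number change: cells counted by Cell Tracker Red CMTPX staining in the red channel.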 On lipid storage change, negative = inhibition: on the % scale 0 is the no-effect control and ±100 the full control effect. The settings on record: BODIPY lipid droplet fluorescence, 18-24 h, cells fed with added oleic acid; cell number change: measured here: cell count max response; series mostly up to 46.1 µM; lipid storage change, negative = inhibition: at the top concentration. The method in brief:
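Drosophila S3 cells got compounds at several concentrations plus oleic acid (400 uM solution). Laser-scanning cytometry with 488 nm excitation read lipid droplets at 500-530 nm and cells at 575-640 nm. Percent activity was relative to 20 uM Triacsin C.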
For the compound `O=C(COC(=O)c1ccc(S(=O)(=O)N2CCOCC2)cc1)NCc1cccs1`, the “lipid storage change, negative = inhibition” value is -5.08% (inactive) and the cell number change was -3.56%.
Turning to `O=C(Cc1ccccc1F)Nc1ccc(S(=O)(=O)Nc2ncccn2)cc1`, the Potency is 0.146 µM (active) and the cell number change is 16.8%.
For the compound `CCCOC(=O)c1ccc(OCC(O)CN2CCN(C(=O)c3ccccc3)CC2)cc1` (stereo not drawn), the “lipid storage change, negative = inhibition” value was 13.2% (inactive) and the cell number change was 0.922%.
On to `Cc1ccc(-c2nnc(SCC#N)n2N)cc1`, for which the compound was called inactive and the cell number change was 6.27%.
As for `O=C(/C=C/c1ccco1)c1ccc(NC(=O)C23CC4CC(CC(C4)C2)C3)cc1`, the Potency was 16.4 µM (active) and the cell number change is -23.6%.
With `CN(CC1CCCO1)S(=O)(=O)c1ccc(C(=O)Nc2ccc(F)cc2)cc1` (stereo not drawn), the Potency is 23.1 µM (active) and the cell number change is -21.7%.
Taken in the same sequence, the figures for `CCOC(=O)c1ccc(-c2ccc(/C=N/NC(=O)CN(c3ccccc3Br)S(C)(=O)=O)o2)cc1` were 9.2 µM (active) and -15.9%.
With `COc1ccc([N+](=O)[O-])cc1NC(=O)CSc1nc(C)c(C)c(C)n1`, the compound was called inactive and the cell number change is 1.59%.
Consider `CC(=O)Nc1cccc(NC(=O)c2ccccc2OCc2ccccc2)c1`, for which the Potency was 0.103 µM (active) and the cell number change was 4.05%.
With `Cc1nn(C)c(Cl)c1C(=O)NCC(=O)NCc1ccccc1`, the “lipid storage change, negative = inhibition” value was -13.1% (inactive) and the cell number change was -13%.
`CC(=O)C(Cc1ccccc1)NC(=O)COC(=O)CCN1C(=O)C2CC=CCC2C1=O` (stereo not drawn): the “lipid storage change, negative = inhibition” value is 11% (inactive) and the cell number change was 7.02%.
With `N#CCCN(C(=O)COc1ccc(C#N)cc1)c1ccc(F)cc1`, the compound was called inactive and the cell number change is 6.15%.
On to `O=C(O)c1cccc(NC(=S)NC(NC(=O)c2cccc([N+](=O)[O-])c2)C(Cl)(Cl)Cl)c1` (stereo not drawn), for which the “lipid storage change, negative = inhibition” value was -6.68% (inactive) and the cell number change was determined as -10.1%.
`COc1ccc(OC)c(NC(=O)c2cc3n(n2)C(C(F)(F)F)CC(c2ccc4c(c2)OCO4)N3)c1` (stereo not drawn): the “lipid storage change, negative = inhibition” value is -0.757% (inactive) and the cell number change was found to be 16.6%.
In the case of `COc1ccc(/C=C2/SC(=S)N(CCC(=O)O)C2=O)cc1`, the “lipid storage change, negative = inhibition” value is -19.3% (inactive) and the cell number change was -16.6%.
Turning to `CC(=O)N1CCC(N2CCN(c3ccccc3F)CC2)CC1`, the “lipid storage change, negative = inhibition” value was -6.18% (inactive) and the cell number change came to -0.227%.
With `CN1CCCC(OC(=O)c2cccc(S(=O)(=O)N3CCCCCC3)c2)C1` (stereo not drawn), the “lipid storage change, negative = inhibition” value is -6.87% (inactive) and the cell number change is 5.11%.
In the case of `Cc1cc(C(=O)N/N=C/c2cccn2C)no1`, the “lipid storage change, negative = inhibition” value is 3.68% (inactive) and the cell number change came to 6.61%.
Regarding `COc1ccc(NC(C)=O)cc1NC(=O)c1ccc(Cl)cc1`, the “lipid storage change, negative = inhibition” value was 0.28% (inactive) and the cell number change was 11.7%.
`O=C(CN(C(=O)c1csnn1)c1ccc(Cl)cc1)NCc1ccc2c(c1)OCO2`: the compound was called inactive and the cell number change was determined as 3.81%.
On to `O=C(Nc1cccc(-c2cccc(Cl)c2)c1)C1CCN(CC2CCOC2)CC1` (stereo not drawn), for which the “lipid storage change, negative = inhibition” value is -4.19% (inactive) and the cell number change was 26.5%.
Take `COCC(C)NC(=O)CCc1nnc(C2(c3ccc(Cl)cc3)CCC2)o1` (stereo not drawn): the call was inactive and the cell number change came out at 7.22%.
`O=C(CNc1cccc2ccccc12)N/N=C/c1ccc([N+](=O)[O-])o1`: the Potency was 16.4 µM (active) and the cell number change amounted to -25.8%.
With `Cc1sc2nc(CN3CCOCC3)[nH]c(=O)c2c1-c1ccccc1`, the result was inactive and the cell number change is -18.1%.
Regarding `CCCc1ccc(S(=O)(=O)N(C)S(=O)(=O)c2ccc(F)cc2)cc1`, the Potency is 0.82 µM (active) and the cell number change is 17.6%.
For the compound `Cc1ccc(N(Cc2cc3cc(C)ccc3[nH]c2=O)S(=O)(=O)c2ccccc2)cc1`, the result was inactive and the cell number change is -3.48%.
In the case of `S=c1[nH]nc(-c2ccncc2)n1/N=C/c1cccc2ccccc12`, the “lipid storage change, negative = inhibition” value was 11.2% (inactive) and the cell number change is 15.5%.
As for `COc1ccc(-c2nnc(SCC(=O)O)n2Cc2ccccc2)cc1`, the “lipid storage change, negative = inhibition” value is -23% (inactive) and the cell number change turned out to be 16.6%.
Taken in the same sequence, the figures for `CC(Sc1nccn1C)C(=O)Nc1ccc(C(N)=O)cc1` (stereo not drawn) were -16.1% [at 0.0737 µM] (inactive) and 24.6%.
In the case of `COC(=O)[C@H](CCSC)NC(=O)Nc1ccc(C(C)=O)cc1`, the “lipid storage change, negative = inhibition” value is -13.7% (inactive) and the cell number change stood at 0.814%.
As for `OCC(O)C(O)C(O)C(O)C1NCCS1` (stereo not drawn), the “lipid storage change, negative = inhibition” value was 0.23% (inactive) and the cell number change is 16.2%.
As to `O=C(Nc1ccc(S(=O)(=O)N2CCCC2)cc1)c1ccc(CN2CCOCC2)cc1`, the “lipid storage change, negative = inhibition” value is -12.9% (inactive) and the cell number change stood at 0.801%.
In the case of `CCN(C(=O)CN1C(=O)/C(=C/c2ccccc2)SC1=S)C1CCS(=O)(=O)C1` (stereo not drawn), the compound was classed as inactive and the cell number change stood at -6.26%.
As for `CC1CC(C)CN(CCCNC(=O)C2CCCN(c3nnc(N4CCCC4=O)s3)C2)C1` (stereo not drawn), the “lipid storage change, negative = inhibition” value was -2.92% (inactive) and the cell number change was 2.76%.
Turning to `Cc1cc([N+](=O)[O-])ccc1NCc1ccccc1[N+](=O)[O-]`, the “lipid storage change, negative = inhibition” value was 13.6% (inactive) and the cell number change was 7.15%.
On to `COc1ccc(C2N=C(c3ccccc3)NC(c3ccccc3)=N2)cc1`, for which the “lipid storage change, negative = inhibition” value is 3.53% (inactive) and the cell number change is 1.5%.
In the case of `COc1ccc(/C=C/C(=O)O)cc1S(=O)(=O)NC1CCS(=O)(=O)C1` (stereo not drawn), the “lipid storage change, negative = inhibition” value was 29% (inactive) and the cell number change is 23.6%.
Taken in the same sequence, the figures for `Nc1nc(SCc2ccccc2Cl)nc2nc3c(cc12)CCCC3` were -0.358% (inactive) and -12.1%.
In the case of `Oc1ccccc1Oc1ncc(Br)c(Cl)n1`, the “lipid storage change, negative = inhibition” value is 12.3% (inactive) and the cell number change was 10.9%.
With `CCOC(=O)C1=C(CS(=O)(=O)c2ccc(Cl)cc2)NC(=O)NC1c1ccc(O)c(OC)c1` (stereo not drawn), the “lipid storage change, negative = inhibition” value was -8.07% (inactive) and the cell number change was 23%.
Regarding `Cc1ccccc1-n1ncc2c1CC(C)(C)CC2NC(=O)CCC(F)(F)F` (stereo not drawn), the outcome was inactive and the cell number change was 7.77%.
Regarding `CNc1ccccc1C(C)(C)c1cc(-c2cccc(Br)c2)no1`, the Potency is 1.46 µM (active) and the cell number change stood at -5.11%.
On to `CC(C)COc1ccc(CSCCNC(=S)Nc2ccccc2)cc1`, for which the “lipid storage change, negative = inhibition” value was -21% (inactive).
Turning to `Cc1ccc(CS(=O)Cc2ccc(C(=O)N3CCN(c4ccccc4)CC3)o2)cc1` (stereo not drawn), the outcome was inactive.
Turning to `Cc1cccc(NC(=S)N(CCc2ccncc2)C(C)C)c1C`, the “lipid storage change, negative = inhibition” value is 4.1% (inactive) and the cell number change was -1.71%.
